In the supplement of paper PMC3334620:
Whole data set: some 33,000 sequences, median “E-score (-0.5 to 0.5)” near -0.0059, cut for the highest 2% near 0.26. The sample holds the highest values, similar sequences and a random draw of the others, so the mix is not that of the screen.

The sequences below were run against T1, Cin5 (UniProt P40917) (assay: PBM E-score (8-mer binding enrichment) (E-score (-0.5 to 0.5)); higher = stronger / more preferred TF binding). Conditions: protein concentration: 100 nM; construct: GST-full length.
T1 sequence: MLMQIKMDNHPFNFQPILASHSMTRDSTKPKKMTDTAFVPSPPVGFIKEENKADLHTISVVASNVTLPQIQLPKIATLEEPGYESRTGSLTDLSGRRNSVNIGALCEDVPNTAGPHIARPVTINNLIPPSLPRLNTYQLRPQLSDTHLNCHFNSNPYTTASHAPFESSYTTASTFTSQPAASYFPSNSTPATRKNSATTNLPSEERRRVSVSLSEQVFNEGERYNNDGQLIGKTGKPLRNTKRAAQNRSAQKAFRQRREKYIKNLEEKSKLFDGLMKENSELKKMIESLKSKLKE
Method in brief: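 Universal all-10-mer Agilent arrays, double-stranded by primer extension on fresh or once-stripped slides, were probed with about 100-200 nM GST-tagged yeast transcription factors made by PURExpress. Fluorescent anti-GST detected bound protein, and masliner normalised the scans. E-scores from the Universal PBM Analysis Suite were given to each ungapped eight-base word pooled with its reverse complement.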

Sequence | PBM E-score
ATCTAATG | -0.00795
CACTGGGC | -0.14
AAATATTG | 0.222
CGGTACTC | -0.161
CCTGGACG | -0.179
CTGCTTAA | 0.00628
AATTAGAT | 0.294
AAATGTAT | 0.276
AGGACCGG | -0.294
GACGGTCC | -0.201
AAGTAATC | 0.339
TGACTTAA | 0.268
GGAGCTAC | -0.236
TATAGTGA | -0.0129
GAAAGATA | 0.31
GTTCAGTA | 0.0391
ATCGGTGA | 0.103
AAGTAATG | 0.184
CTTAATAC | 0.191
AGTACGAG | 0.0932
CCACAACG | -0.153
ATGATCGA | 0.0882
AAGCAGAA | 0.261

Sequence | PBM E-score
CGGCTAAG | -0.025
ACGTCATC | 0.259
ATTCTTGG | 0.153
GCTCCCGA | -0.217
CTTGAGCC | -0.241
GAACAGAC | 0.0587
ATTTATTA | 0.306
AAGAGAAT | 0.261
ATATAAGA | 0.301
ACCTATAT | 0.269
GACCGCGA | -0.129
ATAACATG | 0.0972
AGGGCCAC | -0.194
ATGATTCG | 0.053
CTGCTTCC | -0.178
CCCCGCGA | 0.05
GGTAGCAC | -0.152
CATTTTAA | 0.0885
ATAGTTGG | -0.0107
ATTAACAG | 0.0268
GCTCTACC | -0.288
CAGTATCA | 0.0369
CTATAGTC | -0.063

Sequence | PBM E-score
GCATTACA | 0.167
GAAATATA | 0.287
ATACCTAT | 0.176
CATACATA | 0.213
CCAGTCCC | -0.0959
CTCTGATC | -0.162
CGCACGGC | 0.001
GATTGGAA | -0.0265
ATTATAAA | 0.195
ATGCACTA | -0.0624
AGTTTGAA | 0.0821
GAGTGCTA | 0.0563
GTCACGCA | 0.0339
AAATCATA | 0.198
CGAAGATA | 0.266
CTGATTTC | -0.00928
ACTTTTAC | 0.273
AAACTAAT | 0.312
CGCTTACC | 0.15
AAACTAGA | -0.116
GGTATACC | -0.0512
CAATCTGC | -0.0434
AACGCGAA | 0.281

Sequence | PBM E-score
CCCACACG | 0.0465
GACATTAA | 0.0285
GTCTGAAC | -0.16
AGTGATTC | -0.0118
ATACGAAT | 0.0148
AAATCCAG | 0.13
CTAATTAC | 0.24
AGGGCACG | -0.206
GTTTATTA | 0.215
AATTACCA | 0.187
AGGTCGAC | 0.102
CAAGCTTA | 0.184
CAACGCCA | -0.074
ACCGTTAT | -0.0275
AGAGTTAA | 0.0368
ACCATTGC | 0.0233
AACGATAC | 0.0238
ATACTAAA | 0.265
CTATCGAA | 0.0827
ATGGGACA | 0.0583
ACGTTGGC | -0.143
AATTCGCG | 0.0954
AATGCGGG | 0.273

Sequence | PBM E-score
ATTGCTTA | 0.259
ACCATACC | -0.0386
ACAACATC | 0.0575
TAAACTAA | 0.252
AACTTTAT | 0.123
ATCTAGAC | -0.125
ACGGAACA | 0.2
TCTTCCCA | -0.177
ACACGTAA | 0.3
ATAATAAG | 0.225
CTAAATTC | 0.0709
CTTTGTTC | 0.0999
AAATTAGA | 0.206
CGGAGGAG | -0.182
AGATTACT | 0.182
ATGCTTAG | 0.313
ATGTATTC | 0.104
AGGTAAGG | 0.0286
GTGCAAAA | -0.037
TAATACGA | 0.12
